The target in the assay is Muscarinic acetylcholine receptor M5 (Homo sapiens) (UniProt P08912). Briefly: M5 muscarinic receptor negative allosteric modulators, cell-based, single concentration, human M5 (AID 743025). Particulars: CHO-K1 hM5, ACh EC80 calcium flux, Fluo-4; at 10 µM; stronger effect = lower value. (In general: A change in cytosolic calcium serves as a functional read-out for many receptors and channels.)

Molecules are shown by their SMILES. Unmarked numbers belong to inactive results.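 Rule for the calls: active = IC50 below 10 µM at human M5 in a calcium flux test, acting as a negative modulator; inactive = the rest.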

Sequence of Muscarinic acetylcholine receptor M5 (Homo sapiens) (P08912 whole entry, looked up): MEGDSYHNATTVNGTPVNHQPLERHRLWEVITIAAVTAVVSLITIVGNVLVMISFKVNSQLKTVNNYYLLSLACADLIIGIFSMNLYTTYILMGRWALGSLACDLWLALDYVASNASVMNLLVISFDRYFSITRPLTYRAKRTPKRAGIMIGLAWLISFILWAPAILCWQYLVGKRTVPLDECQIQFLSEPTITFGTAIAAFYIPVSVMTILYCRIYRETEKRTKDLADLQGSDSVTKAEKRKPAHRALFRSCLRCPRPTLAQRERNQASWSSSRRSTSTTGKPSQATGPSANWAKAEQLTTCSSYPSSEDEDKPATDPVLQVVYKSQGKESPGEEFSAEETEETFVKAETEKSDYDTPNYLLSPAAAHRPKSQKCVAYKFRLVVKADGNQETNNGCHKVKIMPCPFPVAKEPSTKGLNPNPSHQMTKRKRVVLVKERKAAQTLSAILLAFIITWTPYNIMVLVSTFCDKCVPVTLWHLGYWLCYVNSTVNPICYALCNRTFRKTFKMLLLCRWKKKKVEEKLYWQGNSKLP

Take `O=C1c2ccccc2C2(c3ccc(Cl)cc3)NCCN12` (configuration not stated): the activity remaining is 78.7%.
Next, `O=C1c2ncccc2C2(c3ccccc3)NCCN12` (configuration not stated): 67.2%.
